Compound activity: PubChem BioAssay, The Scripps Research Institute Molecular Screening Center
TTR transcr act: TTR transcription activators in neuroblastoma reporter cells, primary screen, cell-based, luminescence, SH-SY5Y, TTR promoter Gaussia luciferase; activation, % at 16.7 µM; 100% = recombinant luciferase protein wells; hit rate 1.3% among 92,000;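 active means activation above the mean of all tested compounds plus 3 SD, cut at about 9.5% in these data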;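 further: cells exposed to compounds for one day before reading; 0% = median of all test compound wells on the plate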
TTR inh HuH7: TTR promoter reporter inhibitors in hepatoma cells, counter-screen for TTR transcription activator project, cell-based, luminescence, HuH7 hepatoma | shares compounds with TTR transcr act | HuH7 TTR promoter-Gaussia luciferase reporter | inhibition, % at 16.7 µM | hit rate 4% among 1,100;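 active means average inhibition above the solvent-only control wells' mean plus 3 SD, cut at about 15% in these data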;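 further: 0% = cells with DMSO only and 100% = cells with inhibitor control FD; inhibitors lower well luminescence so higher value means more inhibition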
TTR act confirm: TTR transcription activators, retest, confirmation, cell-based, luminescence, SH-SY5Y, triplicate; 1,100 tested, under 10 active; SHSY5Y TTR promoter Gaussia luciferase; 100% = purified Lucia enzyme wells, no cells; AID 1117280, 2014; activation, % at 16.7 µM; shares compounds with TTR transcr act;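 active means mean activation above a set limit taken from the earlier primary screen, cut at about 11% in these data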;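 further: 0% = DMSO-treated cells and 100% = recombinant Lucia luciferase without cells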
* marks the source's active call; other numbers are inactive results. This is one part of a sample in which hits are shown more often than they occur.

SMILES	TTR transcr act	others
CC(C)CC(O)(CC(C)C)c1cn(C(=O)N(c2ccccc2)c2ccccc2)nn1	-1
COC(=O)[C@@]1(C(C)C)N=C(c2cc(OC)c(OC)c(OC)c2)[C@]2(O1)C(=O)N(Cc1cn(Cc3ccccc3)nn1)c1ccc(F)cc12	0
COC[C@@H]1CCCN1c1cccc2c1S(=O)(=O)N(C1CC1)CC[C@@H](C)O2	-1
COc1ccc2nc3c(c(-c4ccccc4)c2c1)CCC3	-4
COc1cc(OC)cc(C(C)c2ccc(C)cc2)c1 (centres undefined)	1
COc1cccc(NC(=O)CN(C)C(=O)c2c(-c3c(F)cccc3Cl)noc2C)c1	1
O=[n+]1c2c(n([O-])c3c1CCCC3)CCCC2	0
CC(=O)O[C@H](COc1c2ccoc2cc2oc(=O)ccc12)C(C)(C)O	-1
CN1CCN(C2=C(Cl)C(=O)N(CCc3ccccc3)C2=O)CC1	5
O=C(O[C@H]1CC[C@@]23CCCN2C(=O)CCC[C@H]3C1)N1CCOCC1	-1
COC(=O)C1CN(C(=O)OC(C)(C)C)C2=C1C(=O)CC(C)(C(=O)OC(C)(C)C)C2 (centres undefined)	3
COC(=O)[C@]12C[C@H](CC(=O)NCc3cccc(C(F)(F)F)c3)C(=O)N(Cc3ccc(Cl)cc3Cl)C1=C[C@H](COCc1ccccc1)O[C@@H]2C	-1
CN1CCN(c2ccc(-c3csc(N4CCC(C(N)=O)CC4)n3)cc2)CC1	0
CNC(=O)[C@@H]1CC=C[C@@H]2CCN(c3ccccc3)C(=O)[C@@H]21	-1
COC(=O)CNC(=O)CN1C(=O)N(c2cccc(Cl)c2)C(N(O)C(=O)Nc2cccc(Cl)c2)C1(C)C (centres undefined)	10*	TTR inh HuH7=-5;TTR act confirm=-1
CCC(CC)NC(=O)O[C@H]1CC[C@@]23CCCN2C(=O)CCC[C@H]3C1	-1
CC1CCCCC1NC(=O)Cc1ccc(S(=O)(=O)N2CCOCC2)s1 (centres undefined)	1
Cc1ccc2nc(/C(C#N)=C\c3ccc(Oc4ccc([N+](=O)[O-])cn4)cc3)[nH]c2c1	-1
O=C(Nc1ccc(F)cc1)c1ccccc1NC(=O)C1CCCCC1C(=O)O (centres undefined)	-1
COc1ccc(/C=N/NC(=O)c2cc(C(C)(C)C)[nH]n2)cc1COc1ccc(F)cc1F	0
CCCCOCCCNC(=O)C[C@@H]1C[C@]2(C(=O)OCC)CCC3=C2N(CCC3)C1=O	0
Cc1csc(NC(=O)CCNS(=O)(=O)c2ccc3c(c2)c(=O)n(C)c(=O)n3C)n1	4
COc1cccc(-c2cc3nc(-c4ccco4)cc(N4CCN(C(C)=O)CC4)n3n2)c1	-2
Cc1ccc(CN2CCCCC(NC(=O)Nc3ccccc3)C2=O)cc1 (centres undefined)	-2
COC(=O)[C@]12C[C@H](CC(=O)NCCCN3CCCC3=O)C(=O)N(Cc3cccc4ccccc34)C1=C[C@H](C1CCCC1)O[C@@H]2C	-1
SMILES	TTR transcr act	others
Cc1ccc(-c2cc(C#N)c3n(c2=O)CCC3)cc1	-1
Cc1ccc(S(=O)(=O)N(C)C[C@@H]2Oc3ccc(NC(=O)Cn4cnnn4)cc3C(=O)N([C@@H](C)CO)C[C@H]2C)cc1	21*	TTR inh HuH7=-12;TTR act confirm=-1
COc1ccc(Cc2nc3ccc(C(=O)NCc4cc(C)no4)cc3o2)cc1OC	9.9*	TTR inh HuH7=1;TTR act confirm=0
COc1cc2ccccc2cc1C(=O)NC1CCCC1	0
CN(C)NC(=O)c1cccc(Cl)c1	3
CCCC1CCC2(CC1)CCC2OC(=O)Nc1ccc(C)cc1 (centres undefined)	-1
O=C(NC1CCCCN(Cc2ccc(Cl)cc2)C1=O)c1ccc(F)c(F)c1 (centres undefined)	7
Nc1sccc1C(=O)c1ccccc1	9.9*	TTR inh HuH7=-6;TTR act confirm=-1
COC(=O)[C@]12C[C@H](CC(=O)N3CCSCC3)C(=O)N(Cc3ccco3)C1=C[C@H](COCc1ccccc1)O[C@@H]2C	-1
O=C(N/N=C/c1ccc(O)c(O)c1)N/N=C/c1ccc(O)c(O)c1	11*	TTR inh HuH7=-10;TTR act confirm=-1
CCCC(=O)NC(c1ccc(OCC)cc1)c1ccc(OC)c(OC)c1 (centres undefined)	-1
COc1cccc(NC(=O)Nc2c(-c3ccc(C)cc3)nc3ncccn23)c1	0
Cc1ccc(NS(=O)(=O)c2cccc(C(=O)O)c2)cc1S(=O)(=O)N1CCCCC1	2
COc1ccccc1NS(=O)(=O)c1cc(N2Cc3ccccc3C2=N)ccc1N1CCOCC1	2
COc1ccccc1NC(=O)OC[C@@H]1CSCCS(=O)(=O)N1	-1
O=C(NNC(=O)c1cccc(Br)c1)Nc1ccc(Cl)cc1	-1
COC(=O)[C@]12C[C@H](CC(=O)NCc3cccc4ccccc34)C(=O)N(Cc3ccc4c(c3)OCO4)C1=C[C@H](C(C)C)O[C@@H]2C1CC1	0
CN1CCN(C(=O)/C(=C\c2cccs2)NC(=O)c2ccco2)CC1	9.7*	TTR inh HuH7=3;TTR act confirm=-1
O=S1(=O)N[C@H](Cc2ccccc2)COc2cccc(F)c21	-1
Cc1ccc(CNC(=O)c2cccnc2)cc1	1
COc1ccc(/C=N/Nc2ccccc2)cc1Cn1nc(C)c([N+](=O)[O-])c1C	13*	TTR inh HuH7=-16;TTR act confirm=0
O=C1Oc2ccccc2C2(O)C3CCCCCC3C12 (centres undefined)	13*	TTR inh HuH7=-11;TTR act confirm=0
O=C(N[C@H]1CC[C@@H]2SC[C@@H](C(=O)O)N2C1=O)OCC1c2ccccc2-c2ccccc21	3
Cc1ccc(-c2n[nH]c(=S)n2/N=C/c2cccs2)cc1	14*	TTR inh HuH7=-16;TTR act confirm=0
COc1cccc(C(=O)COc2ccccc2N2C(=O)C3C4C=CC(C4)C3C2=O)c1 (centres undefined)	-1
SMILES	TTR transcr act	others
Cc1ccc(S(=O)(=O)N2CCCCC2)cc1C(=O)NCc1ccncc1	0
COc1ccc(CCNC(=O)c2ccccc2Cl)cc1OC	0
O=C(Nc1cc(Cl)ccc1N1CCOCC1)c1ccc2c(c1)OCCO2	0
Brc1cccc(C2Nc3cccc4cccc(c34)N2)c1	-2
Cn1nnnc1SCC(=O)N1CCCc2ccccc21	2
COc1ccc(N(CC(=O)Nc2c(C)n(C)n(-c3ccccc3)c2=O)S(=O)(=O)c2ccc(F)cc2)cc1	0
O=S(=O)(Nc1ccc2c(c1)OCCO2)c1cccc2nsnc12	1
Nc1nc(Nc2cccc(F)c2)nc(N2CCOCC2)c1[N+](=O)[O-]	12*	TTR inh HuH7=-9;TTR act confirm=-1
COc1ccc(C2NC(=O)c3ccccc3N2)cc1COc1ccc(NC(C)=O)cc1 (centres undefined)	1
O=S1(=O)c2c(cccc2N2CC[C@H](O)C2)O[C@H]2CCN1C2	1
COc1ccc(CN2CCNC(=O)C2CC(=O)NC2CCCCCC2)c(F)c1 (centres undefined)	-1
O=C(NCCc1c[nH]c2ccccc12)OCc1cn(-c2ccc(Cl)cc2)nn1	-1
COc1ccc(NC(=O)OCCN2CCCC23CCC(c2ccccc2)CC3)cc1 (centres undefined)	-2
